The list is not random: actives were taken first. Their share in the collection is about 21%.
Pf growth 96h = P. falciparum growth inhibition at 96 hours; AID 504834; actives 6.9% (n = 320,000); Potency, µM (doses to about 28.7 µM), for the others: at the highest dose activity change, negative = inhibition, hits mostly inhibitors; P. falciparum luciferase reporter growth, 96 h; further: potency means the concentration at half of the fitted maximal effect; on the % scale 0 is the no-effect control and ±100 the full control effect
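Readout is luminescence from an integrated firefly luciferase in P. falciparum. Red cells, 2% hematocrit and 0.05% parasitemia final, were cultured with compound through two parasite generations (96 hours) at 37 C, 5% CO2.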
Shiga inhibitor = inhibitors of Shiga toxin in Vero cells. Vero cells, Shiga toxin protein synthesis inhibition reporter. inhibition, % at 38.7 µM. actives 9.2% (n = 290,000). AID 2315; in the data active means inhibition mostly above about 28%, no sharp cut-off; inactive means mostly below about 43%; further: 0% is about no effect
Pf growth 48h = P. falciparum growth inhibition at 48 hours (one generation); P. falciparum luciferase growth in erythrocytes, 48 h; Potency, µM (highest dose often 28.7 µM), for the others: at the top dose activity change, negative = inhibition, most hits filed as inhibitors; actives 5.9% (n = 310,000); AID 504832; further: potency means the concentration at half of the fitted maximal effect; on the % scale 0 is the no-effect control and ±100 the full control effect
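In quantitative HTS format, infected erythrocytes bearing luciferase-reporter parasites were treated for a single generation at 37 C. Luminescence after adding detection reagent served as the growth measure.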
Cycloheximide cs = counter-screen for Shiga toxin inhibitors: cycloheximide protein synthesis inhibition | cell reporter, cycloheximide protein synthesis inhibition counterscreen | AID 2314 | actives 12% (n = 300,000) | max response, %; in the data active means max response mostly above about 13%, no sharp cut-off; inactive means mostly below about 14%; further: read at 38.3 µM for the half of the compounds with a filed dose; 0% is about no effect
* marks the source's active call; other numbers are inactive results; i = inactive; ? = inconclusive; / = no result shown; + = active, no number; [ ] = dose if it differs, or a comment. Unless noted, the call rests on the fitted dose curve; in most records, active means well fitted inhibition curve with a large enough effect; inconclusive means small, poorly fitted or top-dose-only effect, or another doubt; inactive means no such curve, though single readings can be large or run the other way.

SMILES	Pf growth 96h	Shiga inhibitor	Pf growth 48h	Cycloheximide cs
C=CCn1c(SCC(=O)NC2CCCC2)nc2scc(-c3ccco3)c2c1=O	5%	7	?	7
Cc1cc(C)cc(NC(=O)CSc2cc(C(=O)c3nccn3C)c3ccccc3n2)c1	23%	-9	-2%	-4
O=C(NNC(=O)c1ccccc1Br)c1ccc(Cl)c(Cl)c1	104%	3	47%	0
O=C(O)c1ccc2c(c1)C(=O)N([C@H](Cc1c[nH]c3ccccc13)C(=O)O)C2=O	15%	19	?	15
COc1cc(CN(C)CC2CCCN(CCc3ccccc3F)C2)cc(Cl)c1OC (configuration not stated)	9.3µM*	-8	13µM*	-1
Cc1ccc2c(CN(C)Cc3cccc(F)c3)cc(=O)oc2c1C	3%	55	-8%	22*
CC1=C(C#N)C(c2cn(-c3ccccc3)nc2-c2cccs2)C(C#N)=C(C)N1	44%	-5	1.7µM*	-9
O=C(Nc1ccccc1)Nc1cccc(Cl)c1Cl	-33%	+	-19%	37*
COc1ccc2[nH]c3c(C)c4ccncc4c(C)c3c2c1	0.37µM*	8	0.37µM*	1
CCCc1nnc(-c2ccc(OC)cc2)o1	102%	+	38%	34*
O=C(CSc1nnc(NC(=O)C2CC2)s1)NCc1cccs1	?	-19	5%	7
CC(=O)Nc1ccc(NS(=O)(=O)c2cccc3nonc23)cc1	29%	15	25%	-4
O=C(Nc1ccc(N2CCOCC2)cc1)Nc1ccc(Cl)c(Cl)c1	?	40	/	19*
CCCNC(=O)c1noc2c1CCc1ccccc1-2	-22%	64*	105%	42*
CC(=O)Nc1cccc(OCC(=O)Nc2sccc2C(N)=O)c1	163%	69*	97%	49*
COc1ccc(NC(=O)C2CCCN2C(=O)Nc2ccc(OC)cc2)cc1 (configuration not stated)	14%	19	2%	-3
c1ccc(C(c2ccccc2)c2ccn[nH]2)cc1	-20%	61*	-23%	19*
Cc1c(OCc2ccccc2)c(=O)ccn1Cc1ccc(F)cc1	2.3µM*	-4	?	-2
Brc1c(CSc2nncn2-c2ccccc2)nc2ncccn12	-19%	-13	-10%	14
COc1cccc(-c2cc(C(=O)Nc3cccc(O)c3)no2)c1	-13%	33	222%	23
CCOCC(=O)Nc1cccc(OC)c1	-11%	37	23%	16*
CN(C)S(=O)(=O)c1ccc(C(=O)Nc2nc3ccccc3[nH]2)cc1	281%	80*	209%	36*
O=C(Cc1cccs1)Nc1nnc(SCc2cccc3ccccc23)s1	0%	1	16%	-5
O=C(NCC1CCCO1)c1cc(S(=O)(=O)Nc2ccc(Br)cc2)ccc1Cl (configuration not stated)	33%	-2	-31%[1.15 µM]	-7
N#C/C(C(=O)Nc1ccc(Cl)cc1)=C(/S)Nc1ccccc1	?	14	-13%	25
SMILES	Pf growth 96h	Shiga inhibitor	Pf growth 48h	Cycloheximide cs
CC(C)Oc1cccc(C(=O)NC(=S)Nc2cccnc2)c1	30%	40	104%	32*
Cc1cc(-c2ccc(C(=O)O)s2)cnc1N	162%	76*	264%	43*
CCOC(=O)C1CCN(c2ncnc3nc[nH]c23)CC1	?	-11	?	-6
Cc1nc(NC(=O)c2ccccc2)sc1-c1csc(Nc2cccc(F)c2)n1	4.7µM*	62	?	13*
CC(Oc1ccc(F)cc1)C(=O)Nc1nc(-c2ccccn2)cs1 (configuration not stated)	2.3µM*	/	2.6µM*	/
CCCCSc1cnn(-c2ccccc2)c(=O)c1SCCCC	12µM*	-1	12µM*	-3
CCOC(=O)CNc1c(-c2ccc(OC)cc2)nc2ccc(Cl)cn12	?	36*	11%	20*
O=C(NCc1ccccc1)NC12CC3CC(CC(C3)C1)C2	14%	33	-7%	-2
CN(C)C(=O)c1cc(C(=O)c2ccccc2F)c[nH]1	55%	21	20%[0.00184 µM]	1
CCOc1ccc(OCC(=O)Nc2nccs2)cc1	3%	-2	-60%	13
CSCC[C@H](NC(=O)c1ccc2c(c1)OCO2)c1nnc2ccccn12	12%	-10	29%	-2
O=[N+]([O-])c1ccccc1/C=N\Nc1nccs1	?	11	67%	6
CCNS(=O)(=O)c1ccc(CCC(=O)NCc2ccc(C)cc2)cc1	14%	-7	1%	-3
COc1cccc(N2CCN(C(c3ccccn3)c3nnnn3C(C)(C)C)CC2)c1 (configuration not stated)	?	-3	?	-3
Cc1ccc(NC(=S)NCCc2ccccc2)nc1	-11%	76*	21%	25*
O=c1cnn(Cc2c(Cl)cccc2Cl)c2ccccc12	9.3µM*	-4	13µM*	-3
O=C(N/N=C/c1ccc2c(c1)OCO2)c1cccc2ccccc12	50%	19	5%	-1
Cc1csc2nc(NC(=O)c3ccccc3)sc(=O)c12	43%	26	62%	12*
O=C(NCc1ccc(-n2cccc2)cc1)c1cccc(F)c1	4%	20	3%	4
Cc1ccc(C(=O)N/N=C/c2cn(Cc3ccccc3)c3ccccc23)cn1	42%	31	4%	20*
O=C(c1ccc(Cl)cc1)C1CCN(C(=O)c2ccc(F)cc2)CC1	13µM*	2	-10%	1
Cn1nc(C(=O)Nc2nc3ccccc3[nH]2)c2ccccc2c1=O	-58%	33	57%	29*
ClC1=C(Cl)C(Cl)(C2(Cl)C(Cl)=C(Cl)C(Cl)=C2Cl)C(Cl)=C1Cl	/	-21	/	-15
CCc1nn(CC(=O)NCCCN2CCOCC2)c(=O)c2cc3cc(F)ccc3n12	?	-11	-3%	-3
N#C/C(=C(/N)Sc1ccc(N)cc1)c1ccccc1C(F)(F)F	/	16	/	2
O=C(Nc1ccc(F)cc1)Nc1nnc(Cc2ccccc2F)s1	10µM*	/	?	-3
CC1SCC(=O)N(CC(=O)Nc2ccc3c(c2)OCO3)C1=O (configuration not stated)	42%	25	-1%	-2
Cc1cc(/C=C\c2ccc3cc(N(C)C)ccc3[n+]2C)c(C)n1-c1ccccc1	0.0033µM*	/	0.26µM*	/
CS(=O)(=O)Nc1ccc(C(=O)Nc2ccc3c(c2)OCO3)cc1	10%	53*	71%	26*

Bioassay records (PubChem BioAssay)
